High-throughput results as filed in PubChem BioAssay.
S1P3 antag – S1P3 (human) receptor antagonism. Q99500. CHO S1P3 NFAT-BLA reporter, FRET fluorescence, antagonist mode. inhibition, % at 4.98 µM. 0.27% of 170,000 active. AID 485;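 active means inhibition above the plate cutoff, the mean inhibition of test wells on that plate plus 3 SD, cut at about 28% in these data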;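 further: cells challenged with S1P at its EC80 of 0.8 µM; blue over green emission ratio from cleaved BLA substrate after 4 h stimulation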
S1P4 ag – agonists of human S1P4 receptor; S1P4-expressing cell line, agonist reporter assay; 0.35% of 220,000 active; AID 1509; activation, % at 4.98 µM; O95977; in the data active means activation above about 11%
Target sequence (O95977 whole entry, looked up): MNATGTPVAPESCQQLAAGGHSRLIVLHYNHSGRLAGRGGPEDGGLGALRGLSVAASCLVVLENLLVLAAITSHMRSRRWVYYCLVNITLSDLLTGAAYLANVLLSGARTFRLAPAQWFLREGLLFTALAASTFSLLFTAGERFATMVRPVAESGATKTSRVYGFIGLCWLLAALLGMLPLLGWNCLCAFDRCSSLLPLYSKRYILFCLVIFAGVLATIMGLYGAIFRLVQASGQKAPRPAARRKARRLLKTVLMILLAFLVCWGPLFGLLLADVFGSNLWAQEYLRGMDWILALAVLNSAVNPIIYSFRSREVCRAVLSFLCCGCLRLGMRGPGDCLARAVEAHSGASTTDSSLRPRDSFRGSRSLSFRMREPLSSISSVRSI
PGE2 EP2 inh – EP2 receptor (human) inhibition | AID 1422 | C6 glioma cells expressing human EP2, cAMP TR-FRET; cells stimulated with saturating PGE2 | inhibition, % at 25 µM | P43116 | 0.52% of 260,000 active;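 active means percent inhibition above 40 after rounding to a whole number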;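 further: rat C6 glioma host cells with rolipram phosphodiesterase inhibitor present; the protocol text gives 20 µM as final concentration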
EP2 modulator – modulates human prostaglandin E2 receptor EP2 signaling. 0.83% of 260,000 active. EP2-expressing cells, cAMP HTRF FRET, PGE2 co-stimulation. induction, % at 25 µM. P43116;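 active means compounds whose cAMP rise, as percent of the full-agonist control response, exceeds 60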;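 further: rat C6 glioma line stably carrying human EP2 under a CMV promoter; the protocol text gives 20 µM as final concentration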
S1P4 antag – human S1P4 receptor antagonism; 0.26% of 220,000 active; S1P4-expressing cells, antagonist mode, reporter read-out; O95977; inhibition, % at 4.98 µM; in the data active means inhibition above about 29%
EP2 confirm – human EP2 receptor cAMP induction, negative in counter-screens; 47% of 1,300 active; calls only at 20 µM (by protocol); C6 glioma EP2 cells, cAMP HTRF induction; plus low (about EC15) PGE2 agonist; shares compounds with EP2 modulator;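 active means cAMP induction above 50% in the main assay while under 30% in all four parallel counter assays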;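 further: rat C6 glioma cells stably expressing human EP2 receptor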
Numbers stand for hits; . = inactive; / = no result given; + = active, no number; ! = repeats disagree. Sampled rows, rich in hits. Any-hit rate of the full collection: about 2%.

SMILES	S1P3 antag	S1P4 ag	PGE2 EP2 inh	EP2 modulator	S1P4 antag	EP2 confirm
Cc1ccc(-n2c(SCC(N)=O)nc3c(c2=O)C2(CCCC2)Cc2ccccc2-3)cc1	.	.	.	71.5	.	.
Cn1c(N2CCC(C(=O)NCc3ccc4c(c3)OCO4)CC2)nc2ccccc21	/	/	/	.	/	/
CC1CC(C)CN(CC(=O)NC(c2ccccc2)c2ccccc2)C1 (centres undefined)	.	.	.	72	.	.
S=c1[nH]nc(-c2ccco2)n1Cc1ccccc1	/	.	.	.	.	/
CC(=O)O[C@@H]1c2c(ccc3ccc(=O)oc23)OC(C)(C)[C@@H]1OC(=O)CC(C)C	/	/	.	63.6	/	+
CC1(C)Cc2c(C#N)c(N3CCCC3)nc(-c3ccco3)c2CO1	.	.	.	76.2	.	.
O=C(CN1c2ccccc2Sc2ccccc21)NNC(=S)Nc1ccc(Cl)cc1Cl	/	.	/	.	.	/
CCOC(=O)c1c(NC(=O)CSc2ncnc3[nH]ncc23)sc2c1CCC(C)C2 (centres undefined)	.	.	.	66.1	.	.
CC(C)c1nc(N2CCN(C(=O)c3ccccc3)CC2)c(C#N)c2c1COC(C)(C)C2	.	.	.	76.9	.	+
COc1ccc(C(=O)N2CCn3c2nc2ccccc23)cc1	.	.	.	.	.	/
O=C(CSc1ncnc2c1oc1ccccc12)Nc1cccc(F)c1	.	.	.	67.4	.	.
Cc1ccc(C)n1-n1cnc2scc(-c3cccs3)c2c1=O	.	.	.	65	.	+
Cc1cc(C)n(-c2nc3ccccc3nc2Nc2ccc3[nH]c(=O)[nH]c3c2)n1	.	.	.	83.0	.	.
N#CCSc1nc2sc3c(c2c(=O)n1C1CCCCC1)CCCC3	/	.	.	73	.	+
O=C(Nc1ccccc1)c1nn(-c2cccc(C(F)(F)F)c2)ccc1=O	.	.	.	84	.	+
CCN(Cc1ccncc1)Cc1c(O)ccc2ccccc12	.	.	.	.	.	/
CCn1c(SCC(=O)Nc2ccc3c(c2)OCCO3)nnc1-c1ccoc1C	/	/	.	.	/	/
CCOC(=O)CSc1nc2ccccc2c(=O)n1CC	.	.	.	.	.	/
Nc1c(C(=O)NCc2ccco2)c2nc3ccccc3nc2n1CCc1ccccc1	.	.	.	68	.	.
CC(C)(C)C1CCC(OC(=O)c2ccncc2)CC1 (centres undefined)	.	.	.	84.3	.	.
CSc1ccc(OC2CCCCC2NS(=O)(=O)c2ccccc2)cc1 (centres undefined)	.	.	.	.	.	/
CCCN1C2CCCC1CC(NC(=O)Nc1ccc(C#N)cc1)C2 (centres undefined)	/	/	.	.	/	/
O=C(Nc1ccc2oc(-c3cccnc3)nc2c1)c1ccco1	/	.	.	.	.	/
COC(=O)c1cc(Br)c(=O)n(-c2nccs2)c1	/	.	.	65	.	.
CCC(=O)N1CCc2cc(C(O)CN3CCC(O)(c4ccccc4C)CC3)ccc21 (centres undefined)	/	/	.	.	/	/
SMILES	S1P3 antag	S1P4 ag	PGE2 EP2 inh	EP2 modulator	S1P4 antag	EP2 confirm
CCCCN1C(=O)C2C3C=CC(C2C1=O)C1C2C(=O)N(CCCC)C(=O)C2C31 (centres undefined)	.	.	.	.	.	/
Cc1ccc(C(=O)Nc2ccnc(-c3cccnc3)n2)cc1	.	.	.	.	.	/
CC(C)(C)C1=NNC(=O)c2cc3ccccc3n2C1	/	/	/	.	/	/
CCOCc1nnc(NC(=O)c2ccc(Cl)cc2Cl)s1	/	/	.	.	/	/
CCc1ccc(NC(=O)c2cn(CC)c3nc(C)ccc3c2=O)cc1	/	/	.	.	/	/
CCSc1ccccc1C(=O)n1nnc2ccccc21	.	.	.	67.6	.	.
COc1ccc(Cn2c(-c3ccc(OC)cc3)nc3ccccc32)cc1	/	.	/	67	.	.
CC1=CC(C)(C)N2C(=O)C3(SCC(=O)N3c3ccc(F)cc3)c3cc(C)cc1c32 (centres undefined)	/	.	.	76.4	.	+
CC(=O)NC(c1cccc([N+](=O)[O-])c1)c1c(OC(C)=O)ccc2ccccc12 (centres undefined)	/	.	.	.	.	/
CC1CCCC(C)N1C(=O)Cc1cccs1 (centres undefined)	/	/	.	.	/	/
NC(=O)Nc1ccc(Nc2ccccc2)cc1	.	.	.	.	.	/
COc1ccc(S(=O)(=O)N(CC(=O)N2CCCC2)c2ccc(F)cc2)cc1	/	/	.	.	/	/
Cc1cc(C)c(S(=O)(=O)O)c(C)n1	/	.	.	77.4	.	.
Cc1cccc(NC(=O)CSc2ncnc3c2oc2ccccc23)c1	.	.	.	71.3	.	.
CCCC(c1nnnn1Cc1ccccc1)N(Cc1cc2cc(C)ccc2[nH]c1=O)C1CCCC1 (centres undefined)	/	/	.	.	/	/
Cn1cc(C2=C(c3ccc(Cl)cc3Cl)C(=O)NC2=O)c2ccccc21	/	/	.	75.4	/	+
O=C(Nc1ccccc1)N(CCO)Cc1cc2cc3c(cc2[nH]c1=O)OCO3	/	/	.	.	/	/
Cc1cccc(OC(=O)c2sc(Cl)nc2C)c1	.	.	.	68	.	.
CC(CC(=O)O)(CC(=O)O)C(=O)O	/	/	.	.	/	.
CCCSc1nc(N2CCCC2)c2c(c1C#N)CC(C)(C)OC2	/	.	.	66.2	.	+
CCc1ccc2[nH]c(=O)c(CN(CC3CCCO3)S(=O)(=O)c3ccc(OC)cc3)cc2c1 (centres undefined)	/	/	.	.	/	/
Cc1cc(C)n(C(=O)COc2ccc(Cl)cc2Cl)n1	/	.	.	.	.	/
S=c1[nH]nc(C2CCCCC2)n1Cc1ccccc1	.	.	.	.	.	.
CC(C)c1ccc(OCC(=O)NC(=S)Nc2ccc3c4c(cccc24)CC3)cc1	/	.	.	66.0	.	.
CC(C)(C)C1CCC(=NNc2ccc(S(N)(=O)=O)cc2[N+](=O)[O-])CC1 (centres undefined)	.	.	.	68	.	+
SMILES	S1P3 antag	S1P4 ag	PGE2 EP2 inh	EP2 modulator	S1P4 antag	EP2 confirm
C=CCn1c(CNC(=O)c2cccs2)nnc1SCC(=O)c1ccc(Br)cc1	/	.	.	.	.	.
CCN1/C(=c2\s/c(=C3\SC(=S)N(c4ccccc4)C3=O)n(CC)c2=O)Sc2ccccc21	/	/	.	.	/	/
C/C(Cl)=C/CSc1nc2c(c(=O)n(C)c(=O)n2C)n1Cc1ccc(F)cc1	/	/	.	.	/	/
Cc1cc(C)cc(OC2CCCCC2NS(=O)(=O)c2ccccc2)c1 (centres undefined)	.	.	.	65	.	+
CC(=O)OCC(=O)[C@@]12OC(C)(C)O[C@@H]1C[C@H]1[C@H]3CC=C4C[C@@H](O)CC[C@]4(C)[C@@H]3CC[C@@]12C	/	/	39.7	.	/	.
C/C=C(\C)c1nnc(NC(=O)OCC)s1	.	.	.	90.0	.	.
CN(C)c1nccc(N(Cc2ccccc2)Cc2ccccc2)c1C#N	/	.	.	68	.	+
Cc1cc(NC(=O)c2cnn3c(C(F)F)cc(-c4ccccc4)nc23)no1	.	.	.	.	.	/
O=c1c2c(n3nnnc3n1-c1ccccc1)-c1ccccc1CC21CCCC1	.	.	.	73.1	.	+
CCC(c1nnnn1Cc1ccco1)N1CCN(c2ccc(OC)cc2)CC1 (centres undefined)	/	/	.	.	/	/
Cc1cc(C)n(-c2cccc(CN(C)CCN3CCCCC3)c2)n1	/	/	.	.	/	/
Cc1cc(OCc2nc(-c3ccc(NC(=O)c4cccnc4)cc3)no2)ccc1Cl	/	.	.	.	.	/
